The results in this text go back to PubChem BioAssay (EPA / NIEHS).

In experiment [1] the target is human Phosphatase and Tensin Homolog (PTEN), PTEN (gene 5728) (UniProt P60484). In words: NVS_ENZ_hPTEN: NovaScreen (NVS) Enzymatic Assay for human Phosphatase and Tensin Homolog (PTEN) (AID 2283203). In short, it runs like this:
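Cell-free recombinant human PTEN with fluorescent substrate; product separated by electrophoretic mobility shift and read by fluorescence 1 h after dosing. Primary screen in duplicate at 25 uM, actives followed in concentration series versus DMSO.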

Experiment [2] concerns the target human Protein Tyrosine Phosphatase Receptor Type C (PTPRC), PTPRC (gene 5788) (UniProt P08575). The experiment is described as follows: NVS_ENZ_hPTPRC: NovaScreen (NVS) Enzymatic Assay for human Protein Tyrosine Phosphatase Receptor Type C (PTPRC) (AID 2283212). In short, it runs like this:
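Yeast-extracted human PTPRC used in a cell-free colorimetric enzyme activity read-out, 1 h after dosing. Primary screen in duplicate at 25 uM; actives rerun in concentration-response up to 50 uM, DMSO as baseline.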

The target of experiment [3] is human Phosphodiesterase 10 (PDE10), PDE10A (gene 10846) (UniProt Q9Y233). The experiment is described as follows: NVS_ENZ_hPDE10: NovaScreen (NVS) Enzymatic Assay for human Phosphodiesterase 10 (PDE10) (AID 2283195). In short, it runs like this: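 PDE10A, cell-free; 1 h incubation; fluorescence intensity + electrophoretic mobility shift separating substrate/product; DMSO = baseline; 25 uM duplicate primary, CRC up to 50 uM.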

Experiment [4] has as its target human Phosphoinositide 3-kinase alpha (PI3Ka), PIK3CA (gene 5290) (UniProt P42336). In words: NVS_ENZ_hPI3Ka: NovaScreen (NVS) Enzymatic Assay for human Phosphoinositide 3-kinase alpha (PI3Ka) (AID 2283196). In short, it runs like this:
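Enzyme activity as fluorescence after mobility-shift separation of substrate and product, 1 h reaction, recombinant human PI3Kα; concentration-response to 50 uM max for chemicals passing a 25 uM duplicate screen.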

For experiment [5], the target named is human Sirtuin 2 (SIRT2), SIRT2 (gene 22933) (UniProt Q8IXJ6). The experiment is described as follows: NVS_ENZ_hSIRT2: NovaScreen (NVS) Enzymatic Assay for human Sirtuin 2 (SIRT2) (AID 2283217). In short, it runs like this: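 Cell-free recombinant human SIRT2, fluorescent substrate with product separated by electrophoretic mobility shift, 1 hr. Screened in duplicate at 25 uM; hits rerun singly in concentration-response up to 50 uM, relative to DMSO.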

The target in experiment [6] is human Sirtuin 1 (SIRT1), SIRT1 (gene 23411) (UniProt Q96EB6). The experiment is described as follows: NVS_ENZ_hSIRT1: NovaScreen (NVS) Enzymatic Assay for human Sirtuin 1 (SIRT1) (AID 2283219). In short, it runs like this:
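Cell-free recombinant SIRT1 with a fluorescent substrate; substrate and product separated by electrophoretic mobility shift and read by fluorescence intensity, 1 h after dosing. Primary screen at 25 uM in duplicate; hits re-run in concentration-response up to 50 uM, relative to DMSO.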

In experiment [7] the target is human Sirtuin 3 (SIRT3), SIRT3 (gene 23410) (UniProt Q9NTG7). The experiment is described as follows: NVS_ENZ_hSIRT3: NovaScreen (NVS) Enzymatic Assay for human Sirtuin 3 (SIRT3) (AID 2283222). In short, it runs like this:
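Cell-free enzyme assay with recombinant protein and fluorescent substrate, product separated by electrophoretic mobility shift; read 1 hour after dosing. Screened in duplicate at 25 uM, then singleton concentration-response up to 50 uM; loss of signal versus DMSO.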

Experiment [8] concerns the target human Rho Associated Coiled-coil Containing Protein Kinase 1 (ROCK1), ROCK1 (gene 6093) (UniProt Q13464). The experiment is described as follows: NVS_ENZ_hROCK1: NovaScreen (NVS) Enzymatic Assay for human Rho Associated Coiled-coil Containing Protein Kinase 1 (ROCK1) (AID 2283214). In short, it runs like this:
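Cell-free recombinant human ROCK1 activity assay; fluorescent substrate and product separated by electrophoretic mobility shift, read 1 h after dosing. Screened in duplicate at 25 uM; loss of signal versus DMSO baseline scored as inhibition.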

For experiment [9], the target named is human Protein Tyrosine Phosphatase Non-receptor Type 1 (PTPN1), PTPN1 (gene 5770) (UniProt P18031). The experiment is described as follows: NVS_ENZ_hPTPN1: NovaScreen (NVS) Enzymatic Assay for human Protein Tyrosine Phosphatase Non-receptor Type 1 (PTPN1) (AID 2283201). In short, it runs like this: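 Cell-free fluorogenic-substrate activity assay on recombinant enzyme, read 1.33 h after dosing by fluorescence and electrophoretic mobility shift; loss of signal vs DMSO baseline. Primary screen in duplicate at 25 uM, hits then run in concentration-response up to 50 uM.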

In experiment [10] the target is Tyrosine-protein phosphatase non-receptor type 12 (Homo sapiens) (UniProt Q05209). In words: NVS_ENZ_hPTPN12: NovaScreen (NVS) Enzymatic Assay for human Protein Tyrosine Phosphatase Non-receptor Type 12 (PTPN12) (AID 2283204). In short, it runs like this:
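Single-concentration duplicates (25 uM) preceded singleton concentration-response up to 50 uM for chemicals passing threshold. Cell-free recombinant PTPN12 activity was read 1.33 h after dosing via fluorescence after mobility-shift separation; loss of signal versus DMSO.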

The target in experiment [11] is human Protein Tyrosine Phosphatase Non-receptor Type 6 (PTPN6), PTPN6 (gene 5777) (UniProt P29350). The experiment is described as follows: NVS_ENZ_hPTPN6: NovaScreen (NVS) Enzymatic Assay for human Protein Tyrosine Phosphatase Non-receptor Type 6 (PTPN6) (AID 2283210). In short, it runs like this: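 Cell-free assay with recombinant PTPN6 expressed in SF9 cells, fluorescent substrate, product separated from substrate by electrophoretic mobility shift; read 1.33 hours after dosing. Primary screen in duplicate at 25 uM, actives retested in concentration series; DMSO baseline.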

The target of experiment [12] is PPP2CA (gene 5515) (UniProt P67775). The experiment is described as follows: NVS_ENZ_hPPP2CA: NovaScreen (NVS) Enzymatic Assay for human Protein Phosphatase 2 Aatalytic subunit Alpha (PPP2CA) (AID 2283199). In short, it runs like this: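 Recombinant human PPP2CA with fluorescent substrate; product separated from substrate by electrophoretic mobility shift, read 1.33 h after dosing. Duplicate single-point at 25 uM, then singleton concentration-response up to 50 uM; loss of signal versus DMSO.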

The target in experiment [13] is Serine/threonine-protein phosphatase PP1-alpha catalytic subunit (Homo sapiens) (UniProt P62136). In words: NVS_ENZ_hPPP1CA: NovaScreen (NVS) Enzymatic Assay for human Protein Phosphatase 1 Aatalytic subunit Alpha (PPP1CA) (AID 2283200). In short, it runs like this: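 Recombinant enzyme activity read by fluorescence with electrophoretic mobility shift separating substrate from product, 1.33 h after dosing; loss of signal vs DMSO baseline. Primary screen in duplicate at 25 uM; actives retested in concentration-response up to 50 uM.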

Experiment [14] deals with Tyrosine-protein phosphatase non-receptor type 11 (Homo sapiens) (UniProt Q06124). In words: NVS_ENZ_hPTPN11: NovaScreen (NVS) Enzymatic Assay for human Protein Tyrosine Phosphatase Non-receptor Type 11 (PTPN11) (AID 2283202). In short, it runs like this:
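Recombinant human PTPN11 activity on a fluorescent substrate, with substrate/product separated by electrophoretic mobility shift; read 0.5 h after dosing, loss of signal vs DMSO. Duplicate 25 uM screen, then concentration-response up to 50 uM.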

Experiment [15] has as its target Tyrosine-protein phosphatase non-receptor type 13 (Homo sapiens) (UniProt Q12923). In words: NVS_ENZ_hPTPN13: NovaScreen (NVS) Enzymatic Assay for human Protein Tyrosine Phosphatase Non-receptor Type 13 (PTPN13) (AID 2283205). In short, it runs like this: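 Cell-free assay of recombinant human PTPN13 with a fluorescent substrate, product separated by electrophoretic mobility shift and read 0.5 h after dosing. Primary screen at 25 uM in duplicate, then concentration-response up to 50 uM. Loss of signal fitted against DMSO.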

In experiment [16] the target is human Raf-1 Proto-Oncogene, serine/threonine Kinase (RAF1), RAF1 (gene 5894) (UniProt P04049). The experiment is described as follows: NVS_ENZ_hRAF1: NovaScreen (NVS) Enzymatic Assay for human Raf-1 Proto-Oncogene, serine/threonine Kinase (RAF1) (AID 2283216). In short, it runs like this:
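Cell-free recombinant kinase with specific fluorescent substrate, product separated by electrophoretic mobility shift; read 1 h after dosing. Primary screen at 25 uM in duplicate; hits then run in concentration-response up to 50 uM, fitted as loss of signal versus DMSO.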

For experiment [17], the target named is human Protein Tyrosine Phosphatase Non-receptor Type 9 (PTPN9), PTPN9 (gene 5780) (UniProt P43378). In words: NVS_ENZ_hPTPN9: NovaScreen (NVS) Enzymatic Assay for human Protein Tyrosine Phosphatase Non-receptor Type 9 (PTPN9) (AID 2283209). In short, it runs like this:
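Sf9-expressed enzyme in a cell-free assay, fluorescence read 1.33 h after dosing with mobility-shift separation of substrate and product. Tested at 25 uM in duplicate, then up to 50 uM; signal loss versus DMSO.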

The target of experiment [18] is human Phosphodiesterase 5 (PDE5), PDE5A (gene 8654) (UniProt O76074). In words: NVS_ENZ_hPDE5: NovaScreen (NVS) Enzymatic Assay for human Phosphodiesterase 5 (PDE5) (AID 2283194). In short, it runs like this:
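Recombinant human PDE5 with specific substrate, read 1 h after dosing by fluorescence with electrophoretic mobility-shift separation of substrate and product. Initial single-concentration duplicate screen at 25 uM, actives followed in concentration series; loss of activity versus DMSO.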

Inconclusive results are not listed. The source made the active and inactive calls. Rule for the calls: active = hit-call score of the fitted dose curve at least 0.9, where 1 is the maximum; inconclusive = response in the unintended direction; inactive = score below 0.9.

Chain of human Protein Tyrosine Phosphatase Non-receptor Type 6 (PTPN6), PTPN6 (gene 5777) (P29350 whole entry, looked up): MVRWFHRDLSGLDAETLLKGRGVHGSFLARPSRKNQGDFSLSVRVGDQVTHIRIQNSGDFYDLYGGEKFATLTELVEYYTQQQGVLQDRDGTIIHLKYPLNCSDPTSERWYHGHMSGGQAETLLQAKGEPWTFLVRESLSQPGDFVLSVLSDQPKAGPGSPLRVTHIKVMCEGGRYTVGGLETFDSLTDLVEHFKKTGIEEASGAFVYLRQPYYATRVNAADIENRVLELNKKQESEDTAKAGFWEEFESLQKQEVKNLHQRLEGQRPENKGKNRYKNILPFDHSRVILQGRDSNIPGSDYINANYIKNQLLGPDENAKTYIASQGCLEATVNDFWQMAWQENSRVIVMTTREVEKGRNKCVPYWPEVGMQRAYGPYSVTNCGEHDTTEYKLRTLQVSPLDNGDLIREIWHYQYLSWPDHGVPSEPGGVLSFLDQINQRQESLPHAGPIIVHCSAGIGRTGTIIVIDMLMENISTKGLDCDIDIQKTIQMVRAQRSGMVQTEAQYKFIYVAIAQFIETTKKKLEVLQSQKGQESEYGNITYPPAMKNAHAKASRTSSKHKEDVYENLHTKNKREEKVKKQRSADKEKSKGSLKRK
Chain of human Phosphoinositide 3-kinase alpha (PI3Ka), PIK3CA (gene 5290) (P42336 whole entry, looked up): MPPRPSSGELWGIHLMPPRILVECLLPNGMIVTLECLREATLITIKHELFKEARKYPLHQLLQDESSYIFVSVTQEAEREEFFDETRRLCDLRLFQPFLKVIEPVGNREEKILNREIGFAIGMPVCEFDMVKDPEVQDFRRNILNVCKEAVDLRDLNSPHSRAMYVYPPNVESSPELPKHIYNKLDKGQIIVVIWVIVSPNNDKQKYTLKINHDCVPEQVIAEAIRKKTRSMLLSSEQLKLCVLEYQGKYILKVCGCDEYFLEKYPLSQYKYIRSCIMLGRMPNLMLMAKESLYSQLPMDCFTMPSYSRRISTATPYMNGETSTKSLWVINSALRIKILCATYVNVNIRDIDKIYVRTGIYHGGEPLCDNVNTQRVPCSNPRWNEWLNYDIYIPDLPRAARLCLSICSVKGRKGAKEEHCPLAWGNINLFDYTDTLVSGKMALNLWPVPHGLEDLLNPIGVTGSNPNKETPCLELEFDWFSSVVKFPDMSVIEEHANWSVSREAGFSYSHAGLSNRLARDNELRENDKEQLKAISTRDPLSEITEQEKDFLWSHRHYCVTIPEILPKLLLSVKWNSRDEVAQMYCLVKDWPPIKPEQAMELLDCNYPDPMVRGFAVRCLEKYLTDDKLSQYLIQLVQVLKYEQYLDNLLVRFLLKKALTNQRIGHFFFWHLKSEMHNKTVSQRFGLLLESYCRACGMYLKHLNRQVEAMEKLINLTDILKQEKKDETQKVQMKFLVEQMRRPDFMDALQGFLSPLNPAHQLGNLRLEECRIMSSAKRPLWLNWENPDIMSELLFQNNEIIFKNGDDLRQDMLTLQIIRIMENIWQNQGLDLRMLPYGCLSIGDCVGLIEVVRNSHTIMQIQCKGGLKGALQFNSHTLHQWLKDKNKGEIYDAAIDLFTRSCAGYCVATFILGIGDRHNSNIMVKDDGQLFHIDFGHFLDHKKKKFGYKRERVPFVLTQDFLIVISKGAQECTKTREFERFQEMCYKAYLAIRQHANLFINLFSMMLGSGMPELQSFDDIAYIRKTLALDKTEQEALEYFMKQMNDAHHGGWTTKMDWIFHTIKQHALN
Chain of human Phosphatase and Tensin Homolog (PTEN), PTEN (gene 5728) (P60484 whole entry, looked up): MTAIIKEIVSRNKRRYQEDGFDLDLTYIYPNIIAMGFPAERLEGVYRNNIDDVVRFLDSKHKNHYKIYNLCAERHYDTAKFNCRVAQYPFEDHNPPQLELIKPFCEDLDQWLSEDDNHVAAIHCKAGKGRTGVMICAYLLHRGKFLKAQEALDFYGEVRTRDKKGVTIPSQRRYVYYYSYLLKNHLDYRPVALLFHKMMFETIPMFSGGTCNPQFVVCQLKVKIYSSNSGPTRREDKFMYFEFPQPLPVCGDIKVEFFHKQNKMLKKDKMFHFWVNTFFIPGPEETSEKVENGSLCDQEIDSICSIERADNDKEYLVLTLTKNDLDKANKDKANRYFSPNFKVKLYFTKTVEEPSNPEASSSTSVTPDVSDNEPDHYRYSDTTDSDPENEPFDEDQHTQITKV
Chain of human Phosphodiesterase 10 (PDE10), PDE10A (gene 10846) (Q9Y233 whole entry, looked up): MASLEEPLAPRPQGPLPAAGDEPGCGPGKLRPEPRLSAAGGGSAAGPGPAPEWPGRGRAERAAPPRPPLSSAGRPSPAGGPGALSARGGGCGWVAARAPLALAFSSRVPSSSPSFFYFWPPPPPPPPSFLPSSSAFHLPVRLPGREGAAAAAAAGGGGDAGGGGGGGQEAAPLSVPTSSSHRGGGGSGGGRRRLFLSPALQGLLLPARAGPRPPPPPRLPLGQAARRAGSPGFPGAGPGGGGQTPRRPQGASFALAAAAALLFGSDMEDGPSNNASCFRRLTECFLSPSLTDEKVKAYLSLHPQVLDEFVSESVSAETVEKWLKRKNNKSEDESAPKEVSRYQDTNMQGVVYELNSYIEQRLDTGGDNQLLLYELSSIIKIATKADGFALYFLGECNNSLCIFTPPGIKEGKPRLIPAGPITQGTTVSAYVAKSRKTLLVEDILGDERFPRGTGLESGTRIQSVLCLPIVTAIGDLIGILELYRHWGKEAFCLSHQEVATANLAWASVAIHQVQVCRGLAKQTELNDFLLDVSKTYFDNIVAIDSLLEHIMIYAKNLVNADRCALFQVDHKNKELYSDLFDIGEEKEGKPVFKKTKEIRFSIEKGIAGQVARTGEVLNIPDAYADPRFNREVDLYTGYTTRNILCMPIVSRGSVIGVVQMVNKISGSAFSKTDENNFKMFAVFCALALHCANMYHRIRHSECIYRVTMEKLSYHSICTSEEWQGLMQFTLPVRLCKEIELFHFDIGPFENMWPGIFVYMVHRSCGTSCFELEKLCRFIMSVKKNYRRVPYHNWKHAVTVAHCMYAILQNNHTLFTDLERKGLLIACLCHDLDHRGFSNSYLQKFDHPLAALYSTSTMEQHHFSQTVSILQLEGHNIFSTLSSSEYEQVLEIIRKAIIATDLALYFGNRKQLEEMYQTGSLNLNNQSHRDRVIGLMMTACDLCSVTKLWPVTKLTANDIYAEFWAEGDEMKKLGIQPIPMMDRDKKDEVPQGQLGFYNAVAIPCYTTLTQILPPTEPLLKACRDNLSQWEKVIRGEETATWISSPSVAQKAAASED
Chain of Tyrosine-protein phosphatase non-receptor type 12 (Homo sapiens) (Q05209 whole entry, looked up): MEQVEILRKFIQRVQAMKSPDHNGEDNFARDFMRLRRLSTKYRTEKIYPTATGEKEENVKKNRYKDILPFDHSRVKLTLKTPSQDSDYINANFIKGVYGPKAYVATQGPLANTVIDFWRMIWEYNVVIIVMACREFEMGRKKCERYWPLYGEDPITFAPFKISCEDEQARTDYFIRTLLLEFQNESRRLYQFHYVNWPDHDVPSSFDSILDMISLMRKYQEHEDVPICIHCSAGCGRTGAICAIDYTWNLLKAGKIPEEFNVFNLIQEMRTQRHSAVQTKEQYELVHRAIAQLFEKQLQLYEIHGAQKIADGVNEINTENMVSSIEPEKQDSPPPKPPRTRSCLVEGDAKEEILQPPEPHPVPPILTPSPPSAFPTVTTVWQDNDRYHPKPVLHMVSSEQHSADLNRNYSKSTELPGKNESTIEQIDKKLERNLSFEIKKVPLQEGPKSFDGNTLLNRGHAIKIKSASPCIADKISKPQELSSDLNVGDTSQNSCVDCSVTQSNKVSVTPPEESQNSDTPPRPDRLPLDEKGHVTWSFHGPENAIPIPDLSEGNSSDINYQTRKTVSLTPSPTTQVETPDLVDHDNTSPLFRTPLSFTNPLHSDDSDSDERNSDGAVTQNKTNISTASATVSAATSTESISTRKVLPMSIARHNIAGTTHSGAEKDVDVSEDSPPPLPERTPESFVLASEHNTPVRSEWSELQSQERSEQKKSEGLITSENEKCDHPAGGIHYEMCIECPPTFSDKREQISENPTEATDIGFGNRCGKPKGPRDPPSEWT
Chain of Tyrosine-protein phosphatase non-receptor type 11 (Homo sapiens) (Q06124 whole entry, looked up): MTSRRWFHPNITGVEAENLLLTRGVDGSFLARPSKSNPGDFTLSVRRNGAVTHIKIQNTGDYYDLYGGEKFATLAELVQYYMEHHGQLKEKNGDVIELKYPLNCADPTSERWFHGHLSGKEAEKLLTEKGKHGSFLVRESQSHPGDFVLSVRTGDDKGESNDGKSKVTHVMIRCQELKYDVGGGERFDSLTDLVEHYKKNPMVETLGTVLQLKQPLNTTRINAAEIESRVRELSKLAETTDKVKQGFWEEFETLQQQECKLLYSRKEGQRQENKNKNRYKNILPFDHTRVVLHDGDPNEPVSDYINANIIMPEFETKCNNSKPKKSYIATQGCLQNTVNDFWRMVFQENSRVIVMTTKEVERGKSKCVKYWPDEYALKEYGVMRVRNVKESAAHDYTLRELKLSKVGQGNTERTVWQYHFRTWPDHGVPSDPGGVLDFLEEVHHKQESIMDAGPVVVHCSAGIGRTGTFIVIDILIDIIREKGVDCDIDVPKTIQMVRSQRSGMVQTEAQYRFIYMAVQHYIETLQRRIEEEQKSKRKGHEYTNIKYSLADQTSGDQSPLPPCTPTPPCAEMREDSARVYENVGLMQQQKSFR
Chain of human Sirtuin 2 (SIRT2), SIRT2 (gene 22933) (Q8IXJ6 whole entry, looked up): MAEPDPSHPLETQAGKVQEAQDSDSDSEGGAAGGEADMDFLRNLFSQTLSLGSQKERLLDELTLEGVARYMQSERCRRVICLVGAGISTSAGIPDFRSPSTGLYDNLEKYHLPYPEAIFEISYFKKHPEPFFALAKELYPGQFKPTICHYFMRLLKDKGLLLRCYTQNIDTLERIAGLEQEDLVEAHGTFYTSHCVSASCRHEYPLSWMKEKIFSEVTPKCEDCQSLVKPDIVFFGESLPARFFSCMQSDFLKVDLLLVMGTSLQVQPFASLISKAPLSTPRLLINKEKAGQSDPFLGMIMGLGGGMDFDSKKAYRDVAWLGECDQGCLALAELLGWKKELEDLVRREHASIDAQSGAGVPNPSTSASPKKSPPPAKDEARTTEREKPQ

As a reminder, the AC50 is the concentration giving half of the maximal activity seen. Turning to `Cn1[nH]nnc1=S`, in experiment [1], the concentration at half-maximal activity (AC50) was 1.08 µM (active).
For `CCOP(=S)(OCC)SCSc1ccc(Cl)cc1`, the compound was called inactive in experiment [1].
Take `CCCCN(CCCC)SN(C)C(=O)Oc1cccc2c1OC(C)(C)C2`: in experiment [2], the AC50 was 7.97 µM (active).
`ClC(Cl)=C(c1ccc(Cl)cc1)c1ccccc1Cl`: the compound was classed as inactive in experiment [1].
As to `Cc1ccc(C(=O)Cl)cc1`, the compound was classed as inactive in experiment [1].
With `N#C/C=C/c1ccccc1`, the result in experiment [3] was inactive.
For the compound `CSC(C)(C)C=NO`, the compound was classed as inactive in [4], in experiment [5], in experiment [6] and in experiment [7].
Take `Cc1ccc([N+](=O)[O-])cc1C`: the compound was classed as inactive in experiment [8] and in [6].
For `ClC1=C(Cl)C2(Cl)C3C(Cl)C(Cl)CC3C1(Cl)C2(Cl)Cl` (stereo unspecified), the outcome in experiment [4], in experiment [9] and in [10] was inactive.
As to `c1nc[nH]n1`, in [11], the outcome was inactive.
In the case of `O=[N+]([O-])c1cc(Cl)ccc1Cl`, the outcome in [3] and in experiment [1] was inactive.
As for `CC(C)(C)OOC(C)(C)C`, the call in [12], in [13], in [14], in [1], in experiment [10] and in [15] was inactive. Moreover, the outcome in [11] and in experiment [16] was inactive.
In the case of `CCC(C)(C)c1ccc(O)cc1`, the AC50 in experiment [17] was 42.1 µM (active).
With `CC1(C)CN=C(NN=C(/C=C/c2ccc(C(F)(F)F)cc2)/C=C/c2ccc(C(F)(F)F)cc2)NC1`, the AC50 in experiment [4] is 14.1 µM (active); in [14], 13.4 µM (active).
On to `[N-]=[N+]=[N-]`, for which the result in [18] and in [11] was inactive.
